Six compounds from PubChem BioAssay (EPA / NIEHS) can be followed below.

The structures appear in SMILES notation. Active and inactive are the calls of the source. The calls were made as follows: active = hit-call score of the fitted dose curve at least 0.9, where 1 is the maximum; inactive = score below 0.9.

What all share (settings): mRNA level, 48 h; actives raise or lower the signal
Read-out in one assay: HGF (gene 3082)
As to the kind of experiment: LTEA_HepaRG_HGF: Life Technologies and Expression Analysis (LTEA) Assay for Hepatocyte Growth Facto (HGF) using HepaRG (AID 2283505). The procedure, abridged: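 Read-out is HGF transcript level by qRT-PCR, normalized to three housekeeping genes, fitted bidirectionally against 0.5% DMSO vehicle. Human HepaRG cells received test chemicals for 48 h at up to 100 uM.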

Read-out in assay [1]: Insulin Like Growth Factor 1 (IGF1), IGF1 (gene 3479)
In words: LTEA_HepaRG_IGF1: Life Technologies and Expression Analysis (LTEA) Assay for Insulin Like Growth Factor 1 (IGF1) using HepaRG (AID 2283506). The procedure, abridged:
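Cells are thawed, plated and cultured 48 h, then exposed in duplicate to chemical (highest 100 uM, half-log steps, 0.5% DMSO) for another 48 h. Total RNA is analysed by Fluidigm qRT-PCR for IGF1 expression relative to vehicle.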

Read-out in assay [2]: Intercellular Adhesion Molecule 1 (ICAM1), ICAM1 (gene 3383)
As to the kind of experiment: LTEA_HepaRG_ICAM1: Life Technologies and Expression Analysis (LTEA) Assay for Intercellular Adhesion Molecule 1 (ICAM1) using HepaRG (AID 2283507). The procedure, abridged: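 Readout is qRT-PCR mRNA level, normalized to three housekeeping genes and fitted bidirectionally against 0.5% DMSO vehicle. Human HepaRG cultures received compound for 48 h, top concentration 100 uM with half-log dilutions.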

Read-out in assay [3]: Insulin-like growth factor-binding protein 1 (IGFBP1), IGFBP1 (gene 3484)
As to the kind of experiment: LTEA_HepaRG_IGFBP1: Life Technologies and Expression Analysis (LTEA) Assay for Insulin-like growth factor-binding protein 1 (IGFBP1) using HepaRG (AID 2283508). The procedure, abridged: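 Thawed HepaRG cells are plated for 48 h, switched to serum-free induction medium, then dosed in duplicate for another 48 h (100 uM top, half-log steps). Lysates in RLT go to qRT-PCR, and gain or loss of signal is fitted relative to vehicle.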

Read-out in assay [4]: Interleukin 6 (IL6), IL6 (gene 3569)
In words: LTEA_HepaRG_IL6: Life Technologies and Expression Analysis (LTEA) Assay for Interleukin 6 (IL6) using HepaRG (AID 2283509). The procedure, abridged:
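Changes in IL6 mRNA, up or down relative to 0.5% DMSO controls, were derived from concentration-response curves in human HepaRG cells treated for 48 h at up to 100 uM, with ACTB, GAPDH and POLR2A as normalizers.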

Read-out in assay [5]: Interleukin 6 Receptor (IL6R), IL6R (gene 3570)
As to the kind of experiment: LTEA_HepaRG_IL6R: Life Technologies and Expression Analysis (LTEA) Assay for Interleukin 6 Receptor (IL6R) using HepaRG (AID 2283510). The procedure, abridged: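 Cells were thawed, plated and cultured 48 h, then medium was changed to serum-free induction medium. Chemicals were added in duplicate (100 uM top, half-log steps, 0.5% DMSO) for 48 h. Lysates were analyzed by qRT-PCR for IL6R expression.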

Read-out in assay [6]: Keratin 19 (KRT19), KRT19 (gene 3880)
In words: LTEA_HepaRG_KRT19: Life Technologies and Expression Analysis (LTEA) Assay for Keratin 19 (KRT19) using HepaRG (AID 2283512). The procedure, abridged:
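KRT19 transcript levels, measured by Fluidigm qRT-PCR against three housekeeping genes, are fitted for gain or loss of signal relative to DMSO. Human HepaRG cells receive test chemicals (top 100 uM, half-log steps, 0.5% DMSO) for 48 hours.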

Read-out in assay [7]: Lipase C (LIPC), LIPC (gene 3990)
As to the kind of experiment: LTEA_HepaRG_LIPC: Life Technologies and Expression Analysis (LTEA) Assay for Lipase C (LIPC) using HepaRG (AID 2283514). The procedure, abridged:
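In this multiplexed gene-expression screen, human HepaRG cultures received test chemicals for 48 h across eight concentrations with 100 uM highest, in duplicate. Values reflect LIPC mRNA induction or suppression versus DMSO vehicle, from normalized qRT-PCR.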

Read-out in assay [8]: Lipoprotein lipase (LPL), LPL (gene 4023)
As to the kind of experiment: LTEA_HepaRG_LPL: Life Technologies and Expression Analysis (LTEA) Assay for Lipoprotein lipase (LPL) using HepaRG (AID 2283515). The procedure, abridged:
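Concentration-response testing used half-log steps from 100 uM in 0.5% DMSO on human HepaRG cells, 48 h, duplicate wells. Phenobarbital 1 mM served as induction control; LPL mRNA was normalized to ACTB, GAPDH, POLR2A.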

Read-out in assay [9]: MicroRNA 122 (MIR122), gene 406906
As to the kind of experiment: LTEA_HepaRG_MIR122: Life Technologies and Expression Analysis (LTEA) Assay for MicroRNA 122 (MIR122) using HepaRG (AID 2283516). Also: the transcript read is the microRNA miR-122. The procedure, abridged:
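Human liver HepaRG cultures receive test chemicals for 48 h at eight half-log concentrations from 100 uM. Expression is quantified by qRT-PCR with ACTB/GAPDH/POLR2A normalization and fitted bidirectionally against 0.5% DMSO.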

Read-out in assay [10]: matrix metalloproteinase-10 (MMP10), MMP10 (gene 4319)
As to the kind of experiment: LTEA_HepaRG_MMP10: Life Technologies and Expression Analysis (LTEA) Assay for matrix metalloproteinase-10 (MMP10) using HepaRG (AID 2283517). The procedure, abridged: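 In differentiated HepaRG cultures kept in 0.5% DMSO, test chemicals act for 48 h over an eight-point range with a top dose of 100 uM. Expression is then quantified by TaqMan RT-PCR against ACTB, GAPDH and POLR2A.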

Read-out in another assay: MYC, MYC (gene 4609)
As to the kind of experiment: LTEA_HepaRG_MYC: Life Technologies and Expression Analysis (LTEA) Assay for MYC using HepaRG (AID 2283518). The procedure, abridged:
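HepaRG, ~100,000 cells/well, collagen I; 48 h plating; serum-free induction medium; 48 h dosing, duplicate, 100 uM top, half-log, 0.5% DMSO; total RNA → qRT-PCR MYC; gain/loss fit vs DMSO.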

Read-out in assay [11]: matrix metalloproteinase-3 (MMP3), MMP3 (gene 4314)
As to the kind of experiment: LTEA_HepaRG_MMP3: Life Technologies and Expression Analysis (LTEA) Assay for matrix metalloproteinase-3 (MMP3) using HepaRG (AID 2283519). The procedure, abridged: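 Human liver HepaRG cultures received chemicals (top concentration 100 uM, 0.5% DMSO) for 48 h in duplicate. MMP3 mRNA induction or loss was then assessed via TaqMan qRT-PCR with housekeeping-gene normalisation.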

Read-out in assay [12]: Paternally Expressed 10 (PEG10), PEG10 (gene 23089)
As to the kind of experiment: LTEA_HepaRG_PEG10: Life Technologies and Expression Analysis (LTEA) Assay for Paternally Expressed 10 (PEG10) using HepaRG (AID 2283520).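 As to AC50: PEG10 transcript by qRT-PCR normalised to ACTB GAPDH and POLR2A.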 The procedure, abridged: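 Human HepaRG cultures are dosed for 48 h across an eight-point half-log series starting at 100 uM, with 0.5% DMSO as vehicle and baseline. Gain or loss of PEG10 transcript is measured by qRT-PCR and fitted in both directions.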

Read-out in assay [13]: Nuclear factor NF-kappa-B p105 subunit (Homo sapiens) (UniProt P19838)
In words: LTEA_HepaRG_NFKB1: Life Technologies and Expression Analysis (LTEA) Assay for Nuclear Factor Kappa B Subunit 1 (NFKB1) using HepaRG (AID 2283521).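 Also: TaqMan qRT-PCR transcript normalised to ACTB GAPDH and POLR2A housekeeping genes.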 The procedure, abridged:
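Differentiated human HepaRG cells were exposed for 48 h in serum-free induction medium to eight concentrations (top 100 uM, half-log steps, 0.5% DMSO), in duplicate. NFKB1 mRNA was measured by TaqMan qRT-PCR, normalized to ACTB/GAPDH/POLR2A, and fitted bidirectionally against DMSO.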

Read-out in assay [14]: Protein phosphatase 2A (PPP2R4), PTPA (gene 5524)
In words: LTEA_HepaRG_PPP2R4: Life Technologies and Expression Analysis (LTEA) Assay for Protein phosphatase 2A (PPP2R4) using HepaRG (AID 2283522). The procedure, abridged: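 Cells were plated, cultured 48 h, switched to serum-free induction medium, then dosed for 48 h (8 points, max 100 uM, 0.5% DMSO). RNA was isolated and PPP2R4 expression measured by TaqMan qRT-PCR.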

Read-out in assay [15]: Phosphatase and tensin (PTEN), PTEN (gene 5728)
In words: LTEA_HepaRG_PTEN: Life Technologies and Expression Analysis (LTEA) Assay for Phosphatase and tensin (PTEN) using HepaRG (AID 2283523). The procedure, abridged:
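Expression of PTEN is quantified in the human liver line HepaRG following two days of dosing (top concentration 100 uM, half-log dilutions, 0.5% DMSO). Values derive from bidirectional curve fitting relative to DMSO controls.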

Read-out in assay [16]: solute carrier (SLC22A1), SLC22A1 (gene 6580)
As to the kind of experiment: LTEA_HepaRG_SLC22A1: Life Technologies and Expression Analysis (LTEA) Assay for solute carrier (SLC22A1) using HepaRG (AID 2283524). The procedure, abridged: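 Transcript induction or suppression of SLC22A1 in human HepaRG cultures is scored after 48 h chemical treatment, with DMSO (0.5%) as baseline for bidirectional fitting. Concentrations span eight half-log points topping at 100 uM.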

Read-out in assay [17]: Potassium channel subfamily K member 1 (KCNK1), KCNK1 (gene 3775)
As to the kind of experiment: LTEA_HepaRG_KCNK1: Life Technologies and Expression Analysis (LTEA) Assay for Potassium channel subfamily K member 1 (KCNK1) using HepaRG (AID 2283511). The procedure, abridged: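 Human HepaRG cultures receive test chemicals for 48 h in 0.5% DMSO, top concentration 100 uM with half-log dilutions. Induction or suppression of KCNK1 mRNA relative to DMSO is derived by bidirectional fitting of qRT-PCR data.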

Read-out in assay [18]: JUN Transcription Factor, JUN (gene 3725)
As to the kind of experiment: LTEA_HepaRG_JUN: Life Technologies and Expression Analysis (LTEA) Assay for JUN Transcription Factor using HepaRG (AID 2283513). The procedure, abridged:
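Read-out is JUN transcript level by TaqMan qRT-PCR, normalized to ACTB, GAPDH and POLR2A, after 48 h chemical treatment of HepaRG cells. Concentration-response spanned eight half-log points up to 100 uM in 0.5% DMSO.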

Chain of Nuclear factor NF-kappa-B p105 subunit (Homo sapiens) (P19838 whole entry, looked up): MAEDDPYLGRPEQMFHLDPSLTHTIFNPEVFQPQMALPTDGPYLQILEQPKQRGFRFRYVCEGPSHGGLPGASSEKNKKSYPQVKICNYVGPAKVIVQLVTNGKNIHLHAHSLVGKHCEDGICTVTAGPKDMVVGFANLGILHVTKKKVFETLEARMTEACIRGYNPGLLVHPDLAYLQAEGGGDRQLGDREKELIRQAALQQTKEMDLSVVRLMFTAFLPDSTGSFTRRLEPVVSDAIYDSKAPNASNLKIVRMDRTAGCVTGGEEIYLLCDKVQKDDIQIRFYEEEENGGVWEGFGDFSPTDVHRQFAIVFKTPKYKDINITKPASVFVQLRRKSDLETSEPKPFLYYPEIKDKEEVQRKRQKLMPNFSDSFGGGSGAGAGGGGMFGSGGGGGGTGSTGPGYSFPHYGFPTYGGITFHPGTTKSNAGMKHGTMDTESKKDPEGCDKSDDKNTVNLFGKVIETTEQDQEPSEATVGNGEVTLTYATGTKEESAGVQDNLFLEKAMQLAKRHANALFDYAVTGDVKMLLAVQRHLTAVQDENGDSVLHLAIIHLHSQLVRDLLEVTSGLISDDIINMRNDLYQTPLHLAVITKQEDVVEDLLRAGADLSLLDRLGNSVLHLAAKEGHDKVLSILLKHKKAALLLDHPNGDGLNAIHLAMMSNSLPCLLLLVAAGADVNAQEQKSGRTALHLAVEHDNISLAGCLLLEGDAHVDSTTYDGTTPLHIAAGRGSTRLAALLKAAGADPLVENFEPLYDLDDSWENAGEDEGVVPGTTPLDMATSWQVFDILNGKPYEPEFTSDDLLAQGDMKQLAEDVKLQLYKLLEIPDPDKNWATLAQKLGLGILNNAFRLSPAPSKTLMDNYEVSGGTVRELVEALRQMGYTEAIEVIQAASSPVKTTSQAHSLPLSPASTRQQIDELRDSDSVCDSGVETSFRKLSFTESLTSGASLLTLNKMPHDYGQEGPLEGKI

As to `c1cc2ccc3cccc4ccc(c1)c2c34`, the compound was classed as inactive (in the assay with HGF (gene 3082); in assay [1]; in assay [2]; in assay [3]; in [4]; in [5]). The outcome in assay [6] is “inactive”; in assay [7], “inactive”; in assay [8] it was “inactive”; in assay [9], “inactive”; in assay [10] it was “inactive”; in the assay with MYC, MYC (gene 4609), “inactive”. The outcome in assay [11], in [12], in assay [13], in [14], in [15] and in assay [16] was inactive.

For the compound `O=C(NC(=O)c1c(F)cccc1F)Nc1cc(Cl)c(OC(F)(F)C(F)F)c(Cl)c1`, the outcome (with HGF (gene 3082); in [1]; in assay [2]; in assay [3]; in assay [4]; in assay [5]) was inactive. For the same compound, the outcome was “inactive” in [6]; “inactive” in [8]; “inactive” in [9]; “inactive” in [10]; “inactive” in the assay with MYC, MYC (gene 4609); “inactive” in [11]. For the same compound, the compound was called inactive in assay [12], in assay [13], in [14], in assay [15] and in assay [16]. Further, in assay [7], the AC50 is 50 µM (active).

Regarding `O=C(O)C(F)(F)C(F)(F)C(F)(F)C(F)(F)C(F)(F)C(F)(F)C(F)(F)C(F)(F)C(F)(F)F`, the AC50 with HGF (gene 3082) is 89.8 µM (active); in [1] it was 31.2 µM (active); in [2], 22.7 µM (active); in assay [3], 27.9 µM (active); in assay [4] it was 71.7 µM (active); in [7], 21.1 µM (active). Besides, the AC50 in assay [8] is 89.2 µM (active); in assay [9], 63.1 µM (active); in [10], 37.1 µM (active); with MYC, MYC (gene 4609), 22.8 µM (active); in [12] it was 12.1 µM (active); in [14] it was 88.9 µM (active). For the same compound, the results for the AC50 in assay [15] and in [16] were 82.2 µM (active) and 41.2 µM (active), respectively. The compound was classed as inactive in assay [5], in assay [17], in assay [6], in assay [11] and in assay [13].

Consider `C1CC2OC2CC1C1CO1` (stereo unspecified), for which the outcome (in the assay with HGF (gene 3082); in assay [1]; in assay [2]; in assay [3]; in assay [4]; in assay [5]) was inactive. Besides, the compound was called inactive in [6], in [18], in [7], in assay [8], in assay [9] and in assay [10]. Also, the outcome was “inactive” in the assay with MYC, MYC (gene 4609); “inactive” in [11]; “inactive” in [12]; “inactive” in assay [13]; “inactive” in assay [14]; “inactive” in assay [15]. The result in assay [16] was inactive.

On to `C=CC(N)=O`, for which the outcome (with HGF (gene 3082); in [1]; in assay [2]; in assay [3]; in [4]; in assay [5]) was inactive. For the same compound, the compound was called inactive in assay [6], in assay [18], in [7], in assay [8], in [9] and in [10]. Further, the outcome with MYC, MYC (gene 4609) is “inactive”; in [11], “inactive”; in assay [12], “inactive”; in [13] it was “inactive”; in assay [14] it was “inactive”; in assay [15] it was “inactive”. Moreover, the compound was classed as inactive in assay [16].

For `c1ccc(-c2ccccc2)cc1`, the result (with HGF (gene 3082); in assay [1]; in [2]; in assay [3]; in assay [4]; in assay [5]) was inactive. Besides, the outcome is “inactive” in assay [6]; “inactive” in assay [7]; “inactive” in assay [8]; “inactive” in assay [9]; “inactive” in [10]; “inactive” with MYC, MYC (gene 4609). The compound was called inactive in [11], in assay [12], in [13], in assay [14], in assay [15] and in assay [16].

As usually defined, the AC50 is the concentration giving half of the maximal activity seen.
